Measurements published in PubChem BioAssay AID1159580 (chemical genetic matrix, 2015).
Screen size: about 5,500 compounds; about 2,000 (36%) were called active. Another 18% or so got no clear call; they are omitted. Cut-off read from the data, not from the text of the source: active = normalized growth mostly below about 0.91 (no sharp cut-off); inconclusive = no clear call, values can overlap the other calls; inactive = mostly above about 0.92. Some of the results follow.

Assay: chemical genetic growth profiling, strain panel (AID 1159580);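 note: tested at 20 µM; growth read once vehicle control cultures reached saturation at 30 °C; 1 = growth at the plate median or of vehicle wells; lower values mean less growth of the strain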
Settings: S. cerevisiae deletion strains, growth OD
[1] = locus YAR019C, strain CDC15, stronger effect = lower value
[2] = locus YBL105C, strain PKC1, stronger effect = lower value
[3] = locus YBR135W, strain CKS1, stronger effect = lower value
[4] = locus YBR136W, strain MEC1, stronger effect = lower value
[5] = locus YBR160W, strain CDC28, stronger effect = lower value
[6] = locus YDL017W, strain CDC7, stronger effect = lower value
[7] = locus YDL028C, strain MPS1, stronger effect = lower value
[8] = locus YDL101C, strain DUN1, stronger effect = lower value
[9] = locus YDL108W, strain KIN28, stronger effect = lower value
[10] = locus YDL132W, strain cdc53, stronger effect = lower value
[11] = locus YDL214C, strain PRR2, stronger effect = lower value
[12] = locus YDR052C, strain DBF4, stronger effect = lower value
[13] = locus YDR054C, strain cdc34, stronger effect = lower value
[14] = locus YDR226W, strain ADK1, stronger effect = lower value
[15] = locus YDR477W, strain SNF1, stronger effect = lower value
[16] = locus YER123W, strain YCK3, stronger effect = lower value
[17] = locus YER133W, strain GLC7, stronger effect = lower value
[18] = locus YFL009W, strain cdc4, stronger effect = lower value
[19] = locus YFL029C, strain CAK1, stronger effect = lower value
[20] = locus YFR003C, strain YPI1, stronger effect = lower value
[21] = locus YFR019W, strain FAB1, stronger effect = lower value
[22] = locus YFR028C, strain CDC14, stronger effect = lower value
[23] = locus YGR040W, strain KSS1, stronger effect = lower value
[24] = locus YGR052W, strain FMP48, stronger effect = lower value
[25] = locus YGR092W, strain DBF2, stronger effect = lower value
[26] = locus YHR030C, strain SLT2, stronger effect = lower value
[27] = locus YHR079C, strain IRE1, stronger effect = lower value
[28] = locus YHR082C, strain KSP1, stronger effect = lower value
[29] = locus YHR205W, strain SCH9, stronger effect = lower value
[30] = locus YIL147C, strain SLN1, stronger effect = lower value
[31] = locus YJL095W, strain BCK1, stronger effect = lower value
[32] = locus YJL128C, strain PBS2, stronger effect = lower value
[33] = locus YJL157C, strain FAR1, stronger effect = lower value
[34] = locus YJR016C, strain ILV3, stronger effect = lower value
[35] = locus YJR066W, strain TOR1 (second series), stronger effect = lower value
[36] = locus YJR066W, strain TOR1, stronger effect = lower value
[37] = locus YKL048C, strain ELM1, stronger effect = lower value
[38] = locus YKL067W, strain YNK1, stronger effect = lower value
[39] = locus YKL101W, strain HSL1, stronger effect = lower value
[40] = locus YKL193C, strain SDS22, stronger effect = lower value
[41] = locus YKL203C, strain TOR2, stronger effect = lower value
[42] = locus YLR113W, strain HOG1, stronger effect = lower value
[43] = locus YLR133W, strain CKI1, stronger effect = lower value
[44] = locus YLR403W, strain SFP1, stronger effect = lower value
[45] = locus YML070W, strain DAK1, stronger effect = lower value
[46] = locus YMR001C, strain CDC5, stronger effect = lower value
[47] = locus YMR205C, strain PFK2 (second series), stronger effect = lower value
[48] = locus YMR277W, strain FCP1, stronger effect = lower value
[49] = locus YNL006W, strain LST8, stronger effect = lower value
[50] = locus YNL020C, strain ARK1, stronger effect = lower value
[51] = locus YNL161W, strain CBK1, stronger effect = lower value
[52] = locus YNL183C, strain NPR1, stronger effect = lower value
[53] = locus YNL207W, strain RIO2, stronger effect = lower value
[54] = locus YNL222W, strain SSU72, stronger effect = lower value
[55] = locus YNL307C, strain MCK1 (second series), stronger effect = lower value
[56] = locus YOL078W, strain AVO1, stronger effect = lower value
[57] = locus YOL136C, strain PFK27, stronger effect = lower value
[58] = locus YOR061W, strain CKA2, stronger effect = lower value
[59] = locus YOR119C, strain RIO1, stronger effect = lower value
[60] = locus YOR231W, strain MKK1, stronger effect = lower value
[61] = locus YOR329C, strain SCD5, stronger effect = lower value
[62] = locus YPL031C, strain PHO85, stronger effect = lower value
[63] = locus YPL153C, strain RAD53, stronger effect = lower value
[64] = locus YPL204W, strain HRR25, stronger effect = lower value
[65] = locus YPL209C, strain IPL1, stronger effect = lower value
[66] = locus YPL256C, strain CLN2, stronger effect = lower value
[67] = locus YPR025C, strain CCL1, stronger effect = lower value
[68] = locus YPR106W, strain ISR1, stronger effect = lower value
[69] = locus YPR111W, strain DBF20, stronger effect = lower value
[70] = strain NNK1, stronger effect = lower value
[71] = strain TSCII, stronger effect = lower value
[72] = locus YAL013W, strain DEP1, stronger effect = lower value
[73] = locus YBR229C, strain ROT2, stronger effect = lower value
[74] = locus YDR150W, strain NUM1, stronger effect = lower value
[75] = locus YEL061C, strain CIN8, stronger effect = lower value
[76] = locus YGR078C, strain PAC10, stronger effect = lower value
[77] = locus YHR087W, strain rtc3, stronger effect = lower value
[78] = locus YJR043C, strain POL32, stronger effect = lower value
[79] = locus YJR075W, strain HOC1, stronger effect = lower value
[80] = locus YKL190W, strain CNB1, stronger effect = lower value
[81] = locus YLR039C, strain RIC1, stronger effect = lower value
[82] = locus YLR058C, strain SHM2 (second series), stronger effect = lower value
[83] = locus YLR085C, strain ARP6, stronger effect = lower value
[84] = locus YLR262C, strain YPT6, stronger effect = lower value
[85] = locus YML094W, strain GIM5, stronger effect = lower value
[86] = locus YMR219W, strain ESC1, stronger effect = lower value
[87] = locus YMR263W, strain SAP30, stronger effect = lower value
[88] = locus YNL153C, strain GIM3, stronger effect = lower value
[89] = locus YNL298W, strain CLA4 (second series), stronger effect = lower value
[90] = locus YNL322C, strain KRE1, stronger effect = lower value
[91] = locus YNR030W, strain Alg12, stronger effect = lower value
[92] = locus YOL006C, strain TOP1, stronger effect = lower value
[93] = locus YPL055C, strain LGE1, stronger effect = lower value
[94] = locus YPL241C, strain CIN2, stronger effect = lower value
[95] = locus YPR135W, strain CTF4, stronger effect = lower value
[96] = locus YGR229C, strain SMI1, stronger effect = lower value
[97] = locus YMR307W, strain GAS1, stronger effect = lower value

Measured: normalized growth

O=C(Nc1ccccc1Sc1ccc(C(F)(F)F)cc1[N+](=O)[O-])C(Cl)Cl
inactive: [1] 0.997 | [2] 0.994 | [3] 0.987 | [4] 0.991 | [5] 0.994 | [6] 1.01 | [7] 0.992 | [8] 0.983 | [9] 0.991 | [10] 0.994 | [11] 0.952 | [12] 1 | [13] 0.998 | [14] 0.993 | [15] 0.985 | [16] 0.958 | [17] 0.959 | [18] 0.995 | [19] 0.996 | [20] 0.986 | [21] 0.955 | [22] 0.983 | [23] 0.964 | [24] 0.963 | [25] 0.909 | [26] 0.985 | [27] 0.973 | [28] 1.02 | [29] 0.864 | [30] 0.995 | [31] 0.894 | [32] 0.945 | [33] 0.961 | [34] 0.999 | [35] 0.933 | [36] 1.01 | [37] 0.949 | [38] 0.934 | [39] 0.946 | [40] 0.996 | [41] 1.01 | [42] 0.907 | [43] 0.947 | [44] 0.915 | [45] 0.938 | [46] 0.998 | [47] 0.953 | [48] 0.984 | [49] 0.986 | [50] 0.959 | [51] 0.993 | [52] 0.96 | [53] 0.989 | [54] 0.99 | [55] 0.903 | [56] 0.99 | [57] 0.907 | [58] 0.97 | [59] 1.05 | [60] 0.935 | [61] 0.997 | [62] 0.984 | [63] 0.991 | [64] 0.958 | [65] 0.992 | [66] 1.02 | [67] 0.997 | [68] 0.996 | [69] 0.967 | [70] 0.976 | [71] 0.992

Cn1c(Sc2ccc(C(F)(F)F)cc2[N+](=O)[O-])nnc1C(F)(F)F
inactive: [72] 1 | [73] 1.01 | [8] 1.02 | [74] 0.988 | [75] 1 | [76] 1.01 | [26] 1.04 | [77] 1 | [78] 1 | [79] 0.973 | [80] 1.01 | [81] 1.02 | [82] 1.01 | [83] 1.05 | [84] 1.01 | [85] 1.05 | [86] 0.996 | [87] 0.994 | locus YNL128W, strain TEP1, stronger effect = lower value 0.994 | [88] 1 | [89] 0.993 | [90] 1 | [91] 1.02 | [92] 0.899 | [93] 1.01 | [94] 1.11 | [95] 1.05

Nc1nc(Sc2cc(-n3cccc3)c(Cl)cc2[N+](=O)[O-])n[nH]1
inactive: [72] 0.992 | [73] 1 | [8] 0.998 | [74] 0.997 | [75] 0.994 | [76] 0.995 | [96] 1 | [26] 0.972 | [77] 0.992 | [78] 0.996 | [79] 1.01 | [81] 0.973 | [82] 1 | [83] 0.972 | [84] 1 | [85] 0.983 | [86] 1 | [87] 1.01 | [97] 0.985 | [88] 0.995 | [89] 0.972 | [90] 1 | [91] 0.995 | [92] 1.02 | [93] 0.989 | [94] 0.936 | [95] 0.933

Nc1nc(Sc2ccc(C(F)(F)F)cc2[N+](=O)[O-])n[nH]1
inactive: [72] 0.988 | [73] 0.998 | [8] 1.02 | [74] 0.901 | [75] 1.02 | [76] 1.01 | [26] 1.03 | [77] 0.988 | [78] 1.01 | [79] 1.01 | [80] 1 | [81] 1.07 | [82] 1.01 | [83] 1.16 | [84] 1.03 | [85] 0.995 | [86] 1 | [87] 1.01 | [97] 1.24 | [88] 1.01 | [89] 1.01 | [90] 1 | [91] 0.999 | [92] 1.06 | [93] 0.872 | [94] 1.08 | [95] 0.892

O=[N+]([O-])c1cc(C(F)(F)F)ccc1Sc1n[nH]c(-c2cc(Cl)cc(Cl)c2)n1
active: [11] 0.537 | [15] 0.578 | [16] 0.329 | [17] 0.716 | [21] 0.207 | [23] 0.678 | [24] 0.541 | [25] 0.129 | [26] 0.147 | [27] 0.131 | [28] 0.231 | [29] 0.472 | [31] 0.228 | [33] 0.15 | [35] 0.203 | [36] 0.16 | [37] 0.298 | [38] 0.426 | [39] 0.201 | [41] 0.601 | [42] 0.223 | [43] 0.164 | [44] 0.602 | [45] 0.293 | [47] 0.399 | [50] 0.133 | [52] 0.497 | [55] 0.14 | [57] 0.194 | [58] 0.164 | [59] 0.673 | [60] 0.155 | [62] 0.32 | [63] 0.26 | [64] 0.255 | [66] 0.166
inactive: [1] 0.925 | [2] 0.954 | [3] 0.951 | [4] 0.936 | [5] 0.935 | [6] 0.95 | [7] 0.917 | [8] 0.987 | [9] 0.94 | [10] 0.937 | [12] 0.944 | [13] 0.896 | [14] 0.943 | [18] 0.909 | [19] 0.929 | [20] 0.954 | [22] 0.933 | [30] 0.929 | [32] 0.811 | [34] 0.939 | [40] 0.94 | [46] 0.925 | [48] 0.926 | [49] 0.931 | [51] 0.949 | [53] 0.948 | [54] 0.935 | [56] 0.943 | [61] 0.939 | [65] 0.948 | [67] 0.952 | [68] 0.944 | [69] 0.908 | [70] 0.917 | [71] 0.919

Cc1nc(C(F)(F)F)nc(Sc2n[nH]c(-c3cc(Cl)cc(Cl)c3)n2)c1C
inactive: [72] 1.03 | [73] 1.01 | locus YCL061C, strain MRC1, stronger effect = lower value 1 | [8] 0.996 | locus YDL134C, strain PPH21, stronger effect = lower value 1.01 | [74] 0.996 | [75] 0.985 | [76] 1.01 | [96] 1.01 | [26] 1.02 | [77] 1.03 | [78] 1.01 | [79] 1.02 | [80] 1 | [81] 1.07 | [82] 0.998 | [84] 1.02 | [85] 0.994 | [86] 1.02 | [87] 0.993 | [97] 0.988 | [88] 0.995 | [89] 0.966 | [90] 0.995 | [91] 0.974 | [93] 1.03 | [94] 1.07 | [95] 1.17
active: [83] 1.25 [resistant]
